Test [1] can be described thus: qHTS of pediatric cancer cell lines to identify multiple opportunities for drug repurposing: Primary screen for TC32 cells (AID 1347089). Note: nearly all actives have a fitted effect of over 60% in size. The gist of the method:
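A viability screen of TC32 cells was run over 48 h, with primary MIPE doses spanning 0.78 nM–46 µM and NPC doses 0.59 nM–46 µM. ATP luminescence (CellTiter-Glo) served as the read-out.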
On the technique in general: Quantitative high-throughput screening tests each substance at several concentrations.

The nature of test [2]: qHTS of pediatric cancer cell lines to identify multiple opportunities for drug repurposing: Primary screen for DAOY cells (AID 1347090). Note: series mostly up to about 46 µM; nearly all actives have a fitted effect of over 55% in size. The gist of the method: (§1)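 Viability measured as metabolically active cells via CellTiter-Glo luminescence following 48 hours of compound exposure, 11-point dilutions in confirmatory testing. 500-1,000 cells/well plated 5 hours before dosing; controls were DMSO and 2.3 µM bortezomib.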

A short description of test [3]: qHTS of pediatric cancer cell lines to identify multiple opportunities for drug repurposing: Primary screen for A673 cells (AID 1347092). Note: nearly all actives have a fitted effect of over 45% in size. Note: potency is the fitted concentration of half-maximal effect. The method, boiled down:
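Titration-based qHTS on A673 cells: MIPE compounds spanned 11 points (0.78 nM to 46 µM final), NPC compounds 8 points (0.59 nM to 46 µM final). Viability after 48 h was measured by ATP luminescence.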

The nature of test [4]: qHTS of pediatric cancer cell lines to identify multiple opportunities for drug repurposing: Primary screen for SK-N-MC cells (AID 1347093). Note: potency is the fitted concentration of half-maximal effect. The method, boiled down: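 Metabolically active cells were quantified by ATP-dependent luminescence (CellTiter-Glo, 15 min at room temperature) following 48 h treatment. Cells had been plated at 500-1,000 per well and settled for 5 h beforehand.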

A short description of test [5]: qHTS of pediatric cancer cell lines to identify multiple opportunities for drug repurposing: Primary screen for U-2 OS cells (AID 1347096). Note: nearly all actives have a fitted effect of over 50% in size. The gist of the method:
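Viability after 48 h compound treatment at 37C, 500-1,000 cells/well, read as ATP luminescence with CellTiter-Glo. Primary screens used 11-point (MIPE, 0.78 nM-46 µM) or 8-point (NPC, 0.59 nM-46 µM) final concentrations; follow-up screens used 11-point dilutions.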

Test [6] in a line: qHTS of pediatric cancer cell lines to identify multiple opportunities for drug repurposing: Primary screen for SJ-GBM2 cells (AID 1347091). Note: potency is the fitted concentration of half-maximal effect. The method, boiled down: as §1
A short description of test [7]: qHTS of pediatric cancer cell lines to identify multiple opportunities for drug repurposing: Primary screen for NB-EBc1 cells (AID 1347095). Note: potency is the fitted concentration of half-maximal effect. The gist of the method: (§2)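 Phenotypic viability qHTS, 48 h compound exposure, CellTiter-Glo luminescence read-out; multi-concentration dosing so that potency and efficacy derive directly from the primary screen's curves.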
A short description of test [8]: qHTS of pediatric cancer cell lines to identify multiple opportunities for drug repurposing: Primary screen for Saos-2 cells (AID 1347097). Note: nearly all actives have a fitted effect of over 40% in size. Note: potency is the fitted concentration of half-maximal effect. The method, boiled down: as §2
The nature of test [9]: qHTS of pediatric cancer cell lines to identify multiple opportunities for drug repurposing: Primary screen for BT-37 cells (AID 1347094). Note: potency is the fitted concentration of half-maximal effect. The gist of the method:
as §2

Test [10] can be described thus: qHTS of pediatric cancer cell lines to identify multiple opportunities for drug repurposing: Primary screen for SK-N-SH cells (AID 1347098). Note: nearly all actives have a fitted effect of over 65% in size. Note: potency is the fitted concentration of half-maximal effect. The gist of the method: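 Cells (500-1,000/well) rested 5 h, then received compounds for 48 h; metabolically active cells were measured by CellTiter-Glo luminescence. Final concentrations spanned up to 46 µM (MIPE, 11-point) or 0.59 nM-46 µM (NPC, 8-point) in primary screens, 11-point in follow-ups.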

Test [11] in a line: qHTS of pediatric cancer cell lines to identify multiple opportunities for drug repurposing: Primary screen for NB1643 cells (AID 1347099). Note: nearly all actives have a fitted effect of over 50% in size. Note: potency is the fitted concentration of half-maximal effect. The method, boiled down: as §2
Test [12] in a line: NS1 protein of Zika virus - qHTS assay to identify small molecule inhibitors in human HEK 293 cells (AID 1347053). Note: series mostly up to about 46 µM; nearly all actives have a fitted effect of over 55% in size. The gist of the method:
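TR-FRET signal from two anti-ZIKV NS1 antibodies quantified NS1 in HEK 293 cells 24 h after MR766 infection at MOI = 0.5; compounds were added 1 h before virus. Uninfected cells and infected cells defined the NS1 normalization range.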

Each structure is given as a SMILES string. Results filed as inconclusive are left out. Activity calls are given as the source filed them. Calls come from the whole dose curve; as a rule, active = well fitted curve in the direction sought with a large enough effect; inconclusive = small, poorly fitted or top-dose-only effect, or another doubt; inactive = no such curve, though single readings can be large; an effect the other way counts as inactive or inconclusive.

Take `COc1cccc2c1CCCC2CCCN1CCN(C2CCCCC2)CC1` (stereo unspecified): the Potency result in [1], in test [2], in [3] and in [5] was “inactive” in each case. Further, the Potency in [4] is 18.7 µM (active).
With `CCNc1cc(NC2CCC(O)CC2)nc(Nc2ccc3c(ccn3Cc3ccccc3)c2)n1` (stereo unspecified), the Potency result in test [1] is “inactive”. Moreover, the Potency in [6] and in test [3] was 29.6 µM (active) in each case.
With `NC(=O)c1cccc2[nH]c(-c3ccc([C@H]4CCCN4)cc3F)nc12`, the Potency result in test [2], in test [6], in test [5] and in test [8] was “inactive” each time. The Potency in test [3] was 11.8 µM (active); in test [7], 18.7 µM (active).
On to `CO[C@H]1C[C@@H]2CC[C@@H](C)[C@@](O)(O2)C(=O)C(=O)N2CCCC[C@@H]2C(=O)O[C@H]([C@H](C)C[C@@H]2CC[C@H](OC(=O)C(C)(CO)CO)[C@H](OC)C2)CC(=O)[C@H](C)C=C(C)[C@@H](O)[C@@H](OC)C(=O)[C@H](C)C[C@H](C)C=CC=CC=C1C`, for which the Potency in test [6] was 11.8 µM (active); in test [9], 30.6 µM (active); in test [7], 9.35 µM (active); in [8], 16.6 µM (active); in [11], 23.5 µM (active). The Potency entry in [10] is “inactive”.
For `NC(=O)[C@@H](CCC(F)(F)F)N(Cc1ccc(-c2ncon2)cc1F)S(=O)(=O)c1ccc(Cl)cc1`, the Potency result in test [12], in test [1], in [7], in test [5] and in [10] was “inactive” throughout. Moreover, the Potency in [4] was 23.5 µM (active).
Turning to `Cc1ccc(/C=N/NC(=O)c2ccccc2Oc2ccccc2)o1`, the Potency result in [12], in [1] and in test [5] was “inactive” each time. The results for the Potency in [4], in test [7] and in test [11] were 16.6 µM (active), 23.5 µM (active) and 18.7 µM (active), respectively.
On to `c1ccc2c(Cc3c[nH]c4ccccc34)c[nH]c2c1`, for which the Potency entry in [12] and in test [5] was “inactive” each time. Moreover, the Potency was 2.35 µM (active) in test [3], 0.833 µM (active) in test [4], 18.7 µM (active) in test [8] and 9.61 µM (active) in test [10].
For the compound `CC(C)(C)C(=O)Oc1ccc2c(c1)nc(NC(=O)c1cccc([N+](=O)[O-])c1)n2CCCO`, the Potency result in test [12], in [1], in test [5] and in test [8] was “inactive” each time. For the same compound, the figures for the Potency in test [3] and in test [4] were 11.8 µM (active) and 20.9 µM (active), respectively.
In the case of `CO[C@H]1C[C@@H]2CC[C@@H](C)[C@@](O)(O2)C(=O)C(=O)N2CCCC[C@@H]2C(=O)O[C@H]([C@@H](C)C[C@@H]2CC[C@H](O)[C@H](OC)C2)CC(=O)[C@H](C)C=C(C)[C@@H](O)[C@@H](OC)C(=O)[C@H](C)C[C@H](C)C=CC=CC=C1C`, the Potency result in test [1], in test [5], in test [8] and in test [10] was “inactive” in each case.
With `C[C@H]1[C@H](NC(=O)C(=NOC(C)(C)C(=O)O)c2csc(N)n2)C(=O)N1S(=O)(=O)O`, the Potency result in test [12], in [1], in [6], in [4], in test [9] and in [7] was “inactive” throughout. Besides, the Potency result in test [8] and in test [11] was “inactive” in each case.
As for `NC[C@@H]1O[C@@H](O[C@H]2[C@@H](O)[C@H](O[C@@H]3[C@@H](O)[C@@H](N)C[C@H](N)[C@H]3O[C@H]3O[C@H](CN)[C@@H](O)[C@@H](O)[C@H]3N)O[C@H]2CO)[C@H](N)[C@@H](O)[C@@H]1O`, the Potency result in [1], in [2], in test [4], in test [9], in test [7] and in test [5] was “inactive” in each case. Moreover, the Potency entry in test [8], in test [10] and in test [11] was “inactive” each time.
On to `CC(C)(C)NC(=O)Nc1cccc(Nc2ncc(F)c(NC(C)(C)CO)n2)c1`, for which the Potency result in [12], in test [2], in test [9], in [5] and in [8] was “inactive” throughout. In addition, the Potency in test [3] is 18.7 µM (active); in test [4], 3.32 µM (active).
Regarding `COc1ccc(-c2cc(=O)c3c(O)cc(O)cc3o2)cc1O`, the Potency entry in [12] and in test [5] was “inactive” throughout. Also, the Potency in test [3] is 4.69 µM (active); in test [4], 2.64 µM (active); in test [9] it was 21.7 µM (active); in test [7], 11.8 µM (active); in test [8], 18.7 µM (active); in test [10], 24.1 µM (active). The Potency in [11] was 4.69 µM (active).
Take `CCOC(CN1C(=O)[C@](CC(=O)Nc2ccc(C)cc2)(NC(=O)Nc2ccc(C)cc2)c2ccccc21)OCC`: the Potency entry in test [1], in test [5] and in test [10] was “inactive” in each case. Further, the Potency is 29.6 µM (active) in test [3] and 11.8 µM (active) in test [4].
Consider `Cc1c(O)cccc1C(=O)N[C@@H](CSc1ccccc1)[C@H](O)CN1C[C@H]2CCCC[C@@H]2C[C@@H]1C(=O)NC(C)(C)C`, for which the Potency result in test [1] is “inactive”. Further, the Potency in test [6] was 18.7 µM (active); in test [3] it was 23.5 µM (active); in test [4] it was 16.6 µM (active); in [8], 26.4 µM (active).
